# Compounds without any hit were thinned out: in the full panel of roughly 79,000, 15% have a hit. A number with no mark means an inactive call. Calls of active or inactive are those of the source. Rule as the data show it: active = growth inhibition above about 70%; inactive = the rest.
# Tests used:
# [1] = NCI Yeast Anticancer Drug Screen. Data for the rad52 strain (AID 147);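 also: 0% = growth of vehicle-treated control cultures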; conditions: S. cerevisiae rad52 mutant growth inhibition, hits give high values
# Summary of the method: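 The repair-mutant yeast strain was incubated with compounds, then growth was read and inhibition derived relative to vehicle.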
# [2] = NCI Yeast Anticancer Drug Screen. Data for the wt1 strain (AID 149);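 also: 0% = growth of vehicle-treated wt1 cultures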; conditions: S. cerevisiae wt1 strain (SPY 50644) growth inhibition, hits give high values
# Summary of the method: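 The wt1 strain was treated with compounds, and growth was compared with vehicle-treated cultures to give inhibition.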
# [3] = NCI Yeast Anticancer Drug Screen. Data for the rad50EPP+ strain (AID 151);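 also: 0% = growth of vehicle-treated control cultures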; conditions: S. cerevisiae rad50 mutant strain, hits give high values
# Summary of the method: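 Vehicle-normalised growth inhibition; rad50EPP+ yeast strain, altered in DNA damage repair, compound-treated.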
# [4] = NCI Yeast Anticancer Drug Screen. Data for the mgt1 strain (AID 153); conditions: S. cerevisiae mgt1 mutant growth inhibition, hits give high values
# Summary of the method: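 Vehicle-normalized growth inhibition is determined in mgt1 yeast, a strain selected for a defined alteration in DNA repair or cell cycle control.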
# [5] = NCI Yeast Anticancer Drug Screen. Data for the rad50 strain (AID 155);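 also: 0% = growth of vehicle-only cultures of the same strain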; conditions: S. cerevisiae rad50 strain growth inhibition, hits give high values
# Summary of the method: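 Cells are treated with compound, grown, and their growth is then scored against vehicle-only cultures of the same repair-deficient yeast strain.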
# [6] = NCI Yeast Anticancer Drug Screen. Data for the mec2-1 strain (AID 157); conditions: S. cerevisiae mec2-1 strain, hits give high values
# Summary of the method: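 Mutant yeast (mec2-1) grown with compound; growth inhibition relative to vehicle control reported.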
# [7] = NCI Yeast Anticancer Drug Screen. Data for the rad14 strain (AID 159);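 also: 0% = growth of vehicle-treated control cultures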; conditions: S. cerevisiae rad14 strain growth inhibition, hits give high values
# Summary of the method: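 Readout: yeast growth inhibition, referenced to vehicle-only cultures. Strain bears a defined alteration in DNA damage repair.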
# [8] = NCI Yeast Anticancer Drug Screen. Data for the sgs1 mgt1 strain (AID 161);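 also: 0% = growth of cultures given vehicle only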; conditions: S. cerevisiae sgs1 mgt1 strain, hits give high values
# Summary of the method: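 Yeast cells carrying a defined DNA-repair defect were exposed to test compounds. Growth inhibition was measured relative to vehicle-treated controls.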
# [9] = NCI Yeast Anticancer Drug Screen. Data for the CLN2oe strain (AID 163);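 also: 0% = growth of vehicle-only control cultures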; conditions: S. cerevisiae CLN2oe strain, hits give high values
# Summary of the method: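 Compounds are applied to yeast harbouring a defined cell-cycle control change; reduced growth compared with vehicle-treated controls gives the value.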
# [10] = NCI Yeast Anticancer Drug Screen. Data for the cln2 rad14 strain (AID 165);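 also: 0% = growth equal to vehicle treated cultures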; conditions: S. cerevisiae cln2 rad14 strain, hits give high values
# Summary of the method: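 Readout is yeast growth inhibition versus vehicle-treated controls, using a strain with cln2 and rad14 alterations exposed to compound.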
# [11] = NCI Yeast Anticancer Drug Screen. Data for the bub3 strain (AID 167); conditions: S. cerevisiae bub3 mutant strain, hits give high values
# Summary of the method: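 Part of a panel of yeast mutants defective in DNA damage repair or cell cycle regulation. Each strain is grown with compound, and inhibition is calculated relative to solvent-treated cultures.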
# [12] = NCI Yeast Anticancer Drug Screen. Data for the wt2 strain (AID 169);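 also: 0% = growth of vehicle-treated yeast cultures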; conditions: S. cerevisiae wt2 strain growth inhibition, hits give high values
# Summary of the method: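 Against vehicle-treated controls, the growth of yeast exposed to each compound was compared, and the inhibition was recorded.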
# [13] = NCI Yeast Anticancer Drug Screen. Data for the mlh1 strain (AID 171);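 also: 0% = growth of vehicle-treated control cultures of the same strain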; conditions: S. cerevisiae mlh1 strain growth inhibition, hits give high values
# Summary of the method: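 Measured: yeast growth. Reference: vehicle-treated controls. Organism: strain with a defined alteration affecting DNA damage repair or cell cycle control, treated with compound.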
# [14] = NCI Yeast Anticancer Drug Screen. Data for the sgs1 strain (AID 173);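 also: 0% = growth of vehicle-only control cultures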; conditions: S. cerevisiae sgs1 mutant, hits give high values
# Summary of the method: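 Each compound was added to cultures of the altered yeast strain. Growth was recorded, and inhibition was derived by comparison with vehicle controls.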
# [15] = NCI Yeast Anticancer Drug Screen. Data for the mlh1 rad18 strain (AID 175); conditions: S. cerevisiae mlh1 rad18 strain growth inhibition, hits give high values
# Summary of the method: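 Genetically defined yeast (DNA repair-deficient) exposed to compounds; growth inhibition determined relative to vehicle.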
# [16] = NCI Yeast Anticancer Drug Screen. Data for the rad18 strain (AID 177); conditions: S. cerevisiae rad18 mutant growth inhibition, hits give high values
# Summary of the method: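 Vehicle-treated cultures served as the baseline for scoring compound-induced growth inhibition in DNA-repair-mutant yeast.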
# [17] = at 5.0 µM (retest, dose inferred, filed as 0.5)
# [18] = at 50.0 µM (retest, dose inferred, filed as 5.0)
compound,measurement,setting,value
O=C1c2cccc3cc([N+](=O)[O-])cc(c23)C(=O)N1CCN1CCCC1,growth inhibition,[1]; at 1.2 µM,33%
same,growth inhibition,[1]; at 3.7 µM,61%
same,growth inhibition,[1]; at 11.0 µM,63%
same,growth inhibition,[1]; at 33.0 µM,90% (active)
same,growth inhibition,[1]; at 100.0 µM,94% (active)
same,growth inhibition,[2]; at 1.2 µM,8%
same,growth inhibition,[2]; at 3.7 µM,8%
same,growth inhibition,[2]; at 11.0 µM,0%
same,growth inhibition,[2]; at 33.0 µM,3%
same,growth inhibition,[2]; at 100.0 µM,25%
same,growth inhibition,[3]; at 1.2 µM,13%
same,growth inhibition,[3]; at 3.7 µM,23%
same,growth inhibition,[3]; at 11.0 µM,39%
same,growth inhibition,[3]; at 33.0 µM,73% (active)
same,growth inhibition,[3]; at 100.0 µM,83% (active)
same,growth inhibition,[4]; at 1.2 µM,-6%
same,growth inhibition,[4]; at 3.7 µM,10%
same,growth inhibition,[4]; at 11.0 µM,8%
same,growth inhibition,[4]; at 33.0 µM,7%
same,growth inhibition,[4]; at 100.0 µM,44%
same,growth inhibition,[5]; at 1.2 µM,16%
same,growth inhibition,[5]; at 3.7 µM,48%
same,growth inhibition,[5]; [17],11%
same,growth inhibition,[5]; at 11.0 µM,62%
same,growth inhibition,[5]; at 33.0 µM,88% (active)
same,growth inhibition,[5]; [18],95% (active)
same,growth inhibition,[5]; at 50.0 µM,66.7%
same,growth inhibition,[5]; at 100.0 µM,91% (active)
same,growth inhibition,[6]; at 1.2 µM,5%
same,growth inhibition,[6]; at 3.7 µM,5%
same,growth inhibition,[6]; [17],11%
same,growth inhibition,[6]; at 11.0 µM,-3%
same,growth inhibition,[6]; at 33.0 µM,-4%
same,growth inhibition,[6]; [18],30%
same,growth inhibition,[6]; at 50.0 µM,28.1%
same,growth inhibition,[6]; at 100.0 µM,38%
same,growth inhibition,[7]; at 1.2 µM,12%
same,growth inhibition,[7]; at 3.7 µM,11%
same,growth inhibition,[7]; at 11.0 µM,14%
same,growth inhibition,[7]; at 33.0 µM,5%
same,growth inhibition,[7]; at 100.0 µM,28%
same,growth inhibition,[8]; [17],8%
same,growth inhibition,[8]; [18],12%
same,growth inhibition,[8]; at 50.0 µM,-14.2%
same,growth inhibition,[9]; at 1.2 µM,7%
same,growth inhibition,[9]; at 3.7 µM,25%
same,growth inhibition,[9]; at 11.0 µM,25%
same,growth inhibition,[9]; at 33.0 µM,39%
same,growth inhibition,[9]; at 100.0 µM,61%
same,growth inhibition,[10]; [17],9%
same,growth inhibition,[10]; [18],36%
same,growth inhibition,[10]; at 50.0 µM,-15.8%
same,growth inhibition,[11]; at 1.2 µM,9%
same,growth inhibition,[11]; at 3.7 µM,20%
same,growth inhibition,[11]; [17],9%
same,growth inhibition,[11]; at 11.0 µM,13%
same,growth inhibition,[11]; at 33.0 µM,17%
same,growth inhibition,[11]; [18],12%
same,growth inhibition,[11]; at 50.0 µM,-11.2%
same,growth inhibition,[11]; at 100.0 µM,35%
same,growth inhibition,[12]; at 1.2 µM,-11%
same,growth inhibition,[12]; at 3.7 µM,0%
same,growth inhibition,[12]; at 11.0 µM,12%
same,growth inhibition,[12]; at 33.0 µM,7%
same,growth inhibition,[12]; at 100.0 µM,19%
same,growth inhibition,[13]; at 1.2 µM,0%
same,growth inhibition,[13]; at 3.7 µM,20%
same,growth inhibition,[13]; at 11.0 µM,-4%
same,growth inhibition,[13]; at 33.0 µM,18%
same,growth inhibition,[13]; at 100.0 µM,39%
same,growth inhibition,[14]; at 1.2 µM,0%
same,growth inhibition,[14]; at 3.7 µM,0%
same,growth inhibition,[14]; at 11.0 µM,2%
same,growth inhibition,[14]; at 33.0 µM,19%
same,growth inhibition,[14]; at 100.0 µM,50%
same,growth inhibition,[15]; [17],3%
same,growth inhibition,[15]; [18],18%
same,growth inhibition,[15]; at 50.0 µM,-41.9%
same,growth inhibition,[16]; at 1.2 µM,24%
same,growth inhibition,[16]; at 3.7 µM,23%
same,growth inhibition,[16]; at 11.0 µM,33%
same,growth inhibition,[16]; at 33.0 µM,15%
same,growth inhibition,[16]; at 100.0 µM,73% (active)

# From PubChem BioAssay (NCI)
